From PubChem
Only some compounds are listed: those with a hit (about 3.5% of all), similar ones and a draw of the others.
GPR151 ag: human GPR151 activation. activation, % at 11.2 µM. PathHunter beta-arrestin GPR151 cells, luminescence. AID 1508602. 650,000 compounds, 1% hits. Q8TDV0; in the data active = activation above about 4.9%;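 note: 0% = median of compound wells and 100% = cells with positive control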
FBW7 activator: activators of human E3 ligase FBW7 | 650,000 compounds, 0.13% hits | normalized activity (activation), % at 26.1 µM | AlphaScreen FBW7–phospho-cyclin E peptide binding, activator screen; in the data active = normalized activity above about 1.9%;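 note: purified mutant Fbw7 with reduced substrate affinity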
MITF inh: blocks human microphthalmia-associated transcription factor; 650,000 compounds, 0.91% hits; AlphaScreen MITF homodimerization, bead proximity signal; O75030; inhibition, % at 2.6 µM; AID 1259374; in the data active = inhibition above about 50%;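 note: 0% = vehicle wells with protein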
TEAD-YAP inh: TEAD-YAP interaction inhibition; HEK-TIYL cells, TEAD-Gal4/YAP UAS-luciferase luminescence; inhibition, % at 9.12 µM; 640,000 compounds, 1.4% hits; AID 1259422; in the data active = inhibition above about 32%;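 note: 0% = median of test compound wells and 100% = reference inhibitor wells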
An asterisk follows results filed as active.

COc1ccc(-c2nc(NCCN(C(C)C)C(C)C)c3ncn(-c4ccsc4)c3n2)cn1 was read as GPR151 ag -1, FBW7 activator 0, MITF inh 13 and TEAD-YAP inh 35*.
Screening Cc1ccccc1OCC(=O)NNC(=O)Nc1ccc(Cl)cc1 returned GPR151 ag 0, FBW7 activator 1, MITF inh -4 and TEAD-YAP inh 59*.
O=C(c1ccc(Nc2nccc(-c3cncc(N4CCOCC4)c3)n2)cc1)N1CCOCC1 was read as GPR151 ag 1, FBW7 activator 0, MITF inh 0 and TEAD-YAP inh 51*.
Screening COc1cc(NC(=O)c2ccc3nc(-c4ccc(C(N)=O)cc4)sc3c2)cc(OC)c1OC returned GPR151 ag -1, FBW7 activator 0, MITF inh -3 and TEAD-YAP inh 46*.
Screening COc1ccc(C[C@@H](N)c2nc3ccc(-c4cn[nH]c4)cc3c(=O)[nH]2)cc1 returned GPR151 ag 0, FBW7 activator 0, MITF inh 24 and TEAD-YAP inh 53*.
`COc1ccc(-c2nc(Nc3ccc(NC(C)=O)cc3)c3ncn(C4CCCCC4)c3n2)cn1` gave GPR151 ag -3, FBW7 activator 0, MITF inh -8 and TEAD-YAP inh -10.
`CC1CCCCC12NC(=O)N(CC(=O)Nc1cc(Cl)cc(Cl)c1)C2=O` (stereo not given) gave GPR151 ag 0, FBW7 activator 0, MITF inh 2 and TEAD-YAP inh 1.
Cc1csc(-c2cnc3ccc(NCc4ccccn4)nn23)c1 was read as GPR151 ag 1, FBW7 activator 0, MITF inh 12 and TEAD-YAP inh 40*.
Screening COc1ccccc1C(NC(C)=O)c1cc(Cl)c2cccnc2c1O (stereo not given) returned GPR151 ag 0, FBW7 activator 0, MITF inh 3 and TEAD-YAP inh 3.
CC1(C)CC(=O)N(CC(=O)N2CCCCCC2)c2ccccc2S1 was read as GPR151 ag 4, FBW7 activator 0, MITF inh 5 and TEAD-YAP inh -4.
For Cc1c(OC(=O)c2ccc(F)cc2)cccc1OC(=O)c1ccc(F)cc1 the results were GPR151 ag 0, FBW7 activator 0, MITF inh 11 and TEAD-YAP inh 0.
For COc1ccccc1C(=O)NCCn1cc(SCC(=O)Nc2ccc(Br)cc2)c2ccccc21 the results were GPR151 ag 0, FBW7 activator 2.0*, MITF inh 8 and TEAD-YAP inh 5.
`CNC(=O)c1cncnc1Nc1cc(Nc2ccc3c(c2)CC(=O)N3)ncc1C(F)(F)F` gave GPR151 ag 0, FBW7 activator 0, MITF inh 2 and TEAD-YAP inh 25.
Screening O=C(NC1CCCCC1)NC1(C(=O)NCCCN2CCOCC2)CCCCC1 returned GPR151 ag 0, FBW7 activator 1.9*, MITF inh 11 and TEAD-YAP inh 3.
Screening CC(=O)c1ccc2c(c1)[C@@H]1C=CC[C@@H]1[C@H](c1ccc(C(=O)O)cc1)N2 returned GPR151 ag -1, FBW7 activator -1, MITF inh 62* and TEAD-YAP inh -7.
For Cc1sc2ncnc(NCc3ccncc3)c2c1C the results were GPR151 ag 1, FBW7 activator 0, MITF inh 2 and TEAD-YAP inh 0.
`CC(=O)NS(=O)(=O)c1ccc(NC(=O)COc2ccc(C)cc2)cc1` gave GPR151 ag 1, FBW7 activator 0, MITF inh -12 and TEAD-YAP inh 0.
For O=C(Nc1ccc(-n2ncc3ccc(-c4nn[nH]n4)cc32)cc1)c1ccccc1 the results were GPR151 ag -2, FBW7 activator 0, MITF inh -14 and TEAD-YAP inh -7.
`CCN1/C(=C/c2cccc[n+]2C)C=Cc2ccccc21` gave GPR151 ag 1, FBW7 activator 0, MITF inh 5 and TEAD-YAP inh 75*.
`Cc1cccc(-n2nc([N+](=O)[O-])c(=NC3CCCC3)n2O)c1` gave GPR151 ag -1, FBW7 activator 0, MITF inh 31 and TEAD-YAP inh -11.
`Cc1ccc(O)c(NC(=O)c2ccc(N3C(=O)c4ccc([N+](=O)[O-])cc4C3=O)cc2)c1` gave GPR151 ag 0, FBW7 activator 0, MITF inh -26 and TEAD-YAP inh 55*.
For CC(C)CC1c2[nH]c3ccccc3c2CCN1C(=O)c1csnn1 (stereo not given) the results were GPR151 ag 1, FBW7 activator 0, MITF inh 4 and TEAD-YAP inh 40*.
Screening O=S(=O)(O)CCc1cc[n+](CC(O)CCl)cc1 (stereo not given) returned GPR151 ag -1, FBW7 activator 2.4*, MITF inh 4 and TEAD-YAP inh 17.
For CCCCNC(=O)c1ccc(SC)c([N+](=O)[O-])c1 the results were GPR151 ag -2, FBW7 activator 0, MITF inh 11 and TEAD-YAP inh -1.
For CCOC(=O)c1cc2c(=O)n3ccccc3nc2n(CCOC)c1=NC(=O)C1CCCCC1 the results were GPR151 ag -2, FBW7 activator 0, MITF inh -3 and TEAD-YAP inh 37*.
